# Measurements published in PubChem BioAssay (EPA / NIEHS).
# The source made the active and inactive calls. How the source made its calls: active means hit-call score of the fitted dose curve at least 0.9, where 1 is the maximum; inactive means score below 0.9.
# Assays:
# [1] = read-out: Interferon-gamma inducible Protein 10 (IP10), CXCL10 (gene 3627); assay: BSK_hDFCGF_IP10: BioMAP Diversity Plus: hDFCGF Assay for Interferon-gamma inducible Protein 10 (IP10) Biomarker Activity (AID 2283053); conditions: primary human foreskin fibroblasts; actives raise or lower the signal
# How it was run: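 ELISA quantification of IP-10 after a 24 h chemical exposure of human dermal foreskin fibroblast primary cultures. Both increases and decreases versus DMSO fitted.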
# [2] = read-out: Urokinase-type plasminogen activator receptor (uPAR), PLAUR (gene 5329); assay: BSK_CASM3C_uPAR: BioMAP Diversity Plus: CASM3C Assay for Urokinase-type plasminogen activator receptor (uPAR) Biomarker Activity (AID 2283054); conditions: primary human coronary artery smooth muscle cells; actives raise or lower the signal;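 further: cell-surface uPAR protein level quantified by ELISA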
# [3] = read-out: Vascular cell adhesion molecule 1 (VCAM1), VCAM1 (gene 7412); assay: BSK_CASM3C_VCAM1: BioMAP Diversity Plus: CASM3C Assay for Vascular cell adhesion molecule 1 (VCAM1) Biomarker Activity (AID 2283055); conditions: primary human coronary artery smooth muscle cells; actives raise or lower the signal;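 further: VCAM-1 protein level quantified by ELISA on the cells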
# [4] = read-out: Epidermal growth factor receptor (EGFR), EGFR (gene 1956); assay: BSK_hDFCGF_EGFR: BioMAP Diversity Plus: hDFCGF Assay for Epidermal growth factor receptor (EGFR) Biomarker Activity (AID 2283057); conditions: primary human foreskin fibroblasts; actives raise or lower the signal
# How it was run: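 EGFR levels by ELISA in human dermal fibroblast cultures, 24 h post-treatment, fitted bidirectionally versus DMSO. Parallel wells stained with sulforhodamine B to detect overt cytotoxicity.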
# [5] = read-out: Interleukin-8 (IL8), CXCL8 (gene 3576); assay: BSK_hDFCGF_IL8: BioMAP Diversity Plus: hDFCGF Assay for Interleukin-8 (IL8) Biomarker Activity (AID 2283058); conditions: primary human foreskin fibroblasts; actives raise or lower the signal
# How it was run: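 Primary human foreskin fibroblasts (hDFCGF system) dosed with chemical; IL-8 measured by ELISA 24 hours later. Bidirectional curve fitting relative to DMSO baseline; cytotoxicity tracked in parallel cultures by SRB total protein staining.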
# [6] = BSK_hDFCGF_Proliferation: Cell Proliferation Assessment in the BioMAP Diversity Plus: hDFCGF Assay (AID 2283059); conditions: primary human foreskin fibroblasts;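 further: curves fitted for both rise and fall of signal versus DMSO baseline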
# How it was run: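 This proliferation readout used SRB total-protein staining of human foreskin fibroblasts […], normalized to DMSO with bidirectional curve fitting.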
# [7] = read-out: Macrophage colony-stimulating factor (MCSF), CSF1 (gene 1435); assay: BSK_hDFCGF_MCSF: BioMAP Diversity Plus: hDFCGF Assay for Macrophage colony-stimulating factor (MCSF) Biomarker Activity (AID 2283060); conditions: primary human foreskin fibroblasts; actives raise or lower the signal
# How it was run: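 Human foreskin fibroblast primary cultures; M-CSF measured by ELISA 24 hours after chemical dosing. Bidirectional fitting relative to DMSO, with overt cytotoxicity tracked by parallel SRB total-protein staining (0.1% SRB, 10% TCA fixation, 560 nm).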
# [8] = BSK_hDFCGF_SRB: Viability Assessment in the BioMAP Diversity Plus: hDFCGF Assay (AID 2283061); conditions: primary human foreskin fibroblasts;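 further: cells exposed to compound for 24 h before the read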
# How it was run: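 Human foreskin fibroblasts in 96-well plates were treated 24 h. Total protein was measured by 0.1% SRB staining after 10% TCA fixation, read at 560 nm. Data were fitted bidirectionally against DMSO.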
# [9] = read-out: TIMP metallopeptidase inhibitor 1 (TIMP1), TIMP1 (gene 7076); assay: BSK_hDFCGF_TIMP1: BioMAP Diversity Plus: hDFCGF Assay for TIMP metallopeptidase inhibitor 1 (TIMP1) Biomarker Activity (AID 2283062); conditions: primary human foreskin fibroblasts; actives raise or lower the signal
# How it was run: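 Human foreskin fibroblast primary cultures dosed for 24 h; secreted/surface TIMP-1 quantified by ELISA. Bidirectional curve fitting against DMSO baseline; cytotoxicity tracked in parallel cultures by SRB total-protein staining.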
# [10] = read-out: Monokine induced gamma interferon (MIG), CXCL9 (gene 4283); assay: BSK_hDFCGF_MIG: BioMAP Diversity Plus: hDFCGF Assay for Monokine induced gamma interferon (MIG) Biomarker Activity (AID 2283063); conditions: primary human foreskin fibroblasts; actives raise or lower the signal
# How it was run: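 MIG/CXCL9 measured by ELISA 24 h after dosing primary human skin fibroblasts. Activity fitted in both directions against DMSO controls. Cytotoxicity was checked in parallel cultures by SRB staining read at 560 nm.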
# [11] = read-out: Vascular cell adhesion molecule 1 (VCAM1), VCAM1 (gene 7412); assay: BSK_hDFCGF_VCAM1: BioMAP Diversity Plus: hDFCGF Assay for Vascular cell adhesion molecule 1 (VCAM1) Biomarker Activity (AID 2283065); conditions: primary human foreskin fibroblasts; actives raise or lower the signal;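 on AC50: VCAM-1 protein level quantified by ELISA after 24 h chemical exposure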
# How it was run: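 Human foreskin fibroblast primary cells dosed with chemical, VCAM-1 measured by ELISA at 24 h. Bidirectional curve fitting relative to DMSO as negative control/baseline.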
# [12] = read-out: Plasminogen activator inhibitor-1 (PAI1), SERPINE1 (gene 5054); assay: BSK_hDFCGF_PAI1: BioMAP Diversity Plus: hDFCGF Assay for Plasminogen activator inhibitor-1 (PAI1) Biomarker Activity (AID 2283066); conditions: primary human foreskin fibroblasts; actives raise or lower the signal
# How it was run: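 PAI-1 levels in human dermal foreskin fibroblasts were quantified by ELISA 24 h after dosing, with gain or loss analysed against DMSO. Overt cytotoxicity was checked by sulforhodamine B total-protein staining in parallel cultures.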
# [13] = read-out: Intercellular Adhesion Molecule 1 (ICAM1), ICAM1 (gene 3383); assay: BSK_KF3CT_ICAM1: BioMAP Diversity Plus: KF3CT Assay for Intercellular Adhesion Molecule 1 (ICAM1) Biomarker Activity (AID 2283067); conditions: primary human keratinocytes with fibroblasts; actives raise or lower the signal
# How it was run: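 Human keratinocyte–foreskin fibroblast co-culture was treated for 24 h. Cell-surface ICAM-1 was quantified by ELISA, fitted bidirectionally relative to DMSO. Cytotoxicity was checked in parallel cultures by SRB total-protein staining.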
# [14] = read-out: Interferon-gamma inducible Protein 10 (IP10), CXCL10 (gene 3627); assay: BSK_KF3CT_IP10: BioMAP Diversity Plus: KF3CT Assay for Interferon-gamma inducible Protein 10 (IP10) Biomarker Activity (AID 2283068); conditions: primary human keratinocytes with fibroblasts; actives raise or lower the signal
# How it was run: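 Signal is secreted/surface IP-10 by ELISA in a human primary skin co-culture of keratinocytes and foreskin fibroblasts, taken 24 h post-dosing; DMSO served as negative control.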
# [15] = BSK_KF3CT_SRB: Viability Assessment in the BioMAP Diversity Plus: KF3CT Assay (AID 2283069); conditions: primary human keratinocytes with fibroblasts;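 further: read 24 h after compound addition; fitted for both signal gain and loss against DMSO baseline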
# How it was run: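 SRB read-out at 560 nm (0.1% stain, TCA-fixed cells) gauges overt cytotoxicity in a human skin keratinocyte–fibroblast co-culture 24 h post-dosing. Signal change was fitted bidirectionally relative to DMSO control.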
# [16] = read-out: Interleukin-1 alpha (IL1a), IL1A (gene 3552); assay: BSK_KF3CT_IL1a: BioMAP Diversity Plus: KF3CT Assay for Interleukin-1 alpha (IL1a) Biomarker Activity (AID 2283070); conditions: primary human keratinocytes with fibroblasts; actives raise or lower the signal
# How it was run: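 Primary skin co-culture (keratinocytes, foreskin fibroblasts), 24 h exposure; ELISA for IL-1a; bidirectional curve fit vs DMSO.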
# [17] = read-out: TIMP metallopeptidase inhibitor 2 (TIMP2), TIMP2 (gene 7077); assay: BSK_KF3CT_TIMP2: BioMAP Diversity Plus: KF3CT Assay for TIMP metallopeptidase inhibitor 2 (TIMP2) Biomarker Activity (AID 2283071); conditions: primary human keratinocytes with fibroblasts; actives raise or lower the signal
# How it was run: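 TIMP-2 measured by ELISA at 24 h in human keratinocyte/fibroblast primary co-cultures exposed to chemicals. Both increases and decreases were fitted against DMSO. Parallel cultures were stained with SRB for total protein as an overt-cytotoxicity check.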
# [18] = read-out: Transforming growth factor beta 1 (TGFb1), TGFB1 (gene 7040); assay: BSK_KF3CT_TGFb1: BioMAP Diversity Plus: KF3CT Assay for Transforming growth factor beta 1 (TGFb1) Biomarker Activity (AID 2283072); conditions: primary human keratinocytes with fibroblasts; actives raise or lower the signal
# How it was run: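 ELISA quantifies TGF-b1 at 24 h post-dose in a primary human skin co-culture of keratinocytes and fibroblasts, with gain or loss judged against DMSO. Parallel SRB total-protein staining flags overt cytotoxicity.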
# [19] = read-out: Collagen III, COL3A1 (gene 1281); assay: BSK_hDFCGF_CollagenIII: BioMAP Diversity Plus: hDFCGF Assay for Collagen III Biomarker Activity (AID 2283056); conditions: primary human foreskin fibroblasts; actives raise or lower the signal
# How it was run: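 Human foreskin fibroblast primary cultures sampled 24 h after dosing; Collagen III quantified by ELISA. Signal fitted bidirectionally against DMSO baseline.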
# [20] = read-out: Matrix Metallopeptidase 1 (MMP1), MMP1 (gene 4312); assay: BSK_hDFCGF_MMP1: BioMAP Diversity Plus: hDFCGF Assay for Matrix Metallopeptidase 1 (MMP1) Biomarker Activity (AID 2283064); conditions: primary human foreskin fibroblasts; actives raise or lower the signal
# How it was run: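 ELISA read-out of MMP1 from human foreskin fibroblasts (primary skin cells), 24 h post-dose. Gain or loss of signal was fitted bidirectionally versus DMSO negative control; cytotoxicity was checked by SRB in parallel cultures.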
compound,measurement,setting,value
C=CN1CCCC1=O,outcome,[1],inactive
same,outcome,[2],inactive
same,outcome,[3],inactive
same,outcome,[4],inactive
same,outcome,[5],inactive
same,outcome,[6],inactive
same,outcome,[7],inactive
same,outcome,[8],inactive
same,outcome,[9],inactive
same,outcome,[10],inactive
same,outcome,[11],inactive
same,outcome,[12],inactive
same,outcome,[13],inactive
same,outcome,[14],inactive
same,outcome,[15],inactive
same,outcome,[16],inactive
same,outcome,[17],inactive
same,outcome,[18],inactive
CCCCCCCCCC,outcome,[1],inactive
same,outcome,[2],inactive
same,outcome,[3],inactive
same,outcome,[19],inactive
same,outcome,[4],inactive
same,outcome,[5],inactive
same,outcome,[6],inactive
same,outcome,[7],inactive
same,outcome,[8],inactive
same,outcome,[10],inactive
same,outcome,[20],inactive
same,outcome,[11],inactive
same,outcome,[12],inactive
same,outcome,[13],inactive
same,outcome,[14],inactive
same,outcome,[15],inactive
same,outcome,[16],inactive
same,outcome,[17],inactive
same,outcome,[18],inactive
Cn1c(=O)c2[nH]cnc2n(C)c1=O,outcome,[1],inactive
same,outcome,[2],inactive
same,outcome,[3],inactive
same,outcome,[19],inactive
same,outcome,[4],inactive
same,outcome,[5],inactive
same,outcome,[6],inactive
same,outcome,[7],inactive
same,outcome,[10],inactive
same,outcome,[20],inactive
same,outcome,[11],inactive
same,outcome,[12],inactive
same,outcome,[13],inactive
same,outcome,[14],inactive
same,outcome,[15],inactive
same,outcome,[16],inactive
same,outcome,[17],inactive
same,outcome,[18],inactive
OCc1c[nH]c2ccccc12,outcome,[1],inactive
same,outcome,[2],inactive
same,outcome,[3],inactive
same,outcome,[19],inactive
same,outcome,[4],inactive
same,outcome,[5],inactive
same,AC50,[6],23.8 µM (active)
same,outcome,[7],inactive
same,outcome,[8],inactive
same,outcome,[10],inactive
same,AC50,[11],3.97 µM (active)
same,AC50,[12],4.75 µM (active)
same,outcome,[13],inactive
same,outcome,[14],inactive
same,outcome,[15],inactive
same,outcome,[16],inactive
same,outcome,[18],inactive
OCCOCCOCCO,outcome,[1],inactive
same,outcome,[2],inactive
same,outcome,[3],inactive
same,outcome,[19],inactive
same,outcome,[4],inactive
same,outcome,[5],inactive
same,outcome,[6],inactive
same,outcome,[7],inactive
same,outcome,[8],inactive
same,outcome,[10],inactive
same,outcome,[20],inactive
same,outcome,[11],inactive
same,outcome,[12],inactive
same,outcome,[13],inactive
same,outcome,[14],inactive
same,outcome,[15],inactive
same,outcome,[16],inactive
same,outcome,[17],inactive
same,outcome,[18],inactive
CCCCCCCC1CCC(=O)O1 (stereo unspecified),outcome,[1],inactive
same,outcome,[2],inactive
same,outcome,[3],inactive
same,outcome,[19],inactive
same,outcome,[4],inactive
same,outcome,[5],inactive
same,outcome,[6],inactive
same,outcome,[7],inactive
same,outcome,[8],inactive
same,outcome,[10],inactive
same,outcome,[11],inactive
same,outcome,[12],inactive
same,outcome,[13],inactive
same,outcome,[14],inactive
same,outcome,[15],inactive
same,outcome,[16],inactive
same,outcome,[17],inactive
same,outcome,[18],inactive
CC(C)CC(C)O (stereo unspecified),outcome,[1],inactive
same,outcome,[2],inactive
same,outcome,[3],inactive
same,outcome,[19],inactive
same,outcome,[4],inactive
same,outcome,[5],inactive
same,outcome,[6],inactive
same,outcome,[7],inactive
same,outcome,[8],inactive
same,outcome,[10],inactive
same,outcome,[11],inactive
same,outcome,[12],inactive
same,outcome,[13],inactive
same,outcome,[14],inactive
same,outcome,[15],inactive
same,outcome,[16],inactive
same,outcome,[17],inactive
same,outcome,[18],inactive
CC[C@H](C)C(=O)O[C@H]1C[C@H](O)C=C2C=C[C@H](C)[C@H](CC[C@@H](O)C[C@@H](O)CC(=O)O)[C@H]21,outcome,[1],inactive
same,outcome,[2],inactive
same,outcome,[3],inactive
same,outcome,[4],inactive
same,outcome,[5],inactive
same,outcome,[6],inactive
same,outcome,[7],inactive
same,outcome,[8],inactive
same,outcome,[9],inactive
same,outcome,[10],inactive
same,outcome,[20],inactive
same,outcome,[11],inactive
same,outcome,[12],inactive
same,outcome,[13],inactive
same,outcome,[14],inactive
same,outcome,[15],inactive
same,outcome,[16],inactive
same,outcome,[17],inactive
same,outcome,[18],inactive
